Data from PubChem BioAssay (EPA / NIEHS).
The source made the active and inactive calls. Rule for the calls: active = hit-call score of the fitted dose curve at least 0.9, where 1 is the maximum; inactive = score below 0.9.

Experiments:
[1] = APR_HepG2_CellLoss_72hr: Apredica 72-hour HepG2 Assay for Cell Loss (AID 2282915); conditions: high-content imaging
Procedure, shortened: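 HepG2 cells were exposed for 72 hr to compounds at 0.39–200 uM (ten concentrations, duplicate) in 0.5% v/v final DMSO. Nuclei were stained with Hoechst 33342 after 3.7% formaldehyde fixation, imaged at 20x, and counted; fits bidirectional versus DMSO.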

[2] = APR_HepG2_P-H2AX_72hr: Apredica 72-hour HepG2 Assay for H2AX Phosphorylation (AID 2282916); conditions: imaging, actives raise or lower the signal;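 note: phospho-histone H2A.x immunostain intensity per cell marking DNA damage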
Procedure, shortened: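 Readout: phospho-H2A.x immunofluorescence (FITC secondary) plus Hoechst nuclear stain, high-content imaging at 20x, six fields/well. HepG2, 72 hr compound exposure, 0.39–200 uM, final DMSO 0.5% v/v. Gain or loss fitted relative to DMSO baseline.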

[3] = APR_HepG2_MitoMembPot_72hr: Apredica 72-hour HepG2 Assay for Mitochondrial Membrane Potential (AID 2282917); conditions: imaging, actives raise or lower the signal
Procedure, shortened: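 HepG2 cells exposed 72 h to compounds at 0.39–200 uM (0.5% v/v DMSO, duplicates); MitoTracker Red CMXRos 250 nM loaded 30 min before 3.7% formaldehyde fixation, imaged by HCS fluorescence. Bidirectional fit versus DMSO.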

[4] = APR_HepG2_MitoticArrest_72hr: Apredica 72-hour HepG2 Assay for Mitotic Arrest (AID 2282918); conditions: high-content imaging, actives raise or lower the signal
Procedure, shortened: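 Using high-content imaging of fixed HepG2 cells, phospho-histone H3 signal was measured following a 72 hr incubation with ten-point compound dilutions up to 200 uM. DMSO served as the negative control and baseline for bidirectional curve fitting.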

[5] = APR_HepG2_MicrotubuleCSK_72hr: Apredica 72-hour HepG2 Assay for Microtubule CSK Stabilty (AID 2282919); conditions: HepG2 microtubule cytoskeleton, high-content imaging, actives raise or lower the signal
Procedure, shortened: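 Ten-point dosing (0.39–200 uM, 0.5% DMSO) of HepG2 for 72 hr, with taxol as the cytoskeletal positive control. The cells were formaldehyde-fixed and then stained with alpha-tubulin/Cy5 and Hoechst. Imaging at 20x used a −2 um Z offset for tubulin.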

[6] = APR_HepG2_P-H2AX_24hr: Apredica 24-hour HepG2 Assay for H2AX Phosphorylation (AID 2282920); conditions: high-content imaging, actives raise or lower the signal
Procedure, shortened: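 Human HepG2 liver cells, treated 24 hr with test chemicals (0.39–200 uM, final DMSO 0.5% v/v), are fixed and co-stained for phospho-H2A.x and c-Jun with Hoechst. Imaged intensity is fitted in both directions against DMSO controls.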

[7] = APR_HepG2_StressKinase_72hr: Apredica 72-hour HepG2 Assay for Stress Kinase (AID 2282921); conditions: HepG2 stress kinase (phospho-c-Jun) imaging, actives raise or lower the signal
Procedure, shortened: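 Phospho-c-Jun immunofluorescence measured by high-content imaging at 20x, six fields per well; bidirectional curve fitting against DMSO as baseline. Dosing: 0.39–200 uM, 72 h, 0.5% DMSO final.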

[8] = APR_HepG2_StressKinase_24hr: Apredica 24-hour HepG2 Assay for Stress Kinase (AID 2282922); conditions: HepG2 stress kinase (phospho-c-Jun) imaging, actives raise or lower the signal
Procedure, shortened: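 After 24 hr compound treatment (up to 200 uM, final DMSO 0.5% v/v), HepG2 cells are fixed and multiplex-labeled; phospho-c-Jun intensity is captured by high-content fluorescence imaging and analyzed relative to DMSO.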

[9] = APR_HepG2_p53Act_72hr: Apredica 72-hour HepG2 Assay for p53 Activation (AID 2282923); conditions: high-content imaging, actives raise or lower the signal;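 note: average cellular p53 protein immunofluorescence intensity in HepG2 cells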
Procedure, shortened: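 Readout: p53 immunofluorescence quantified by automated high-content imaging at 20x, six fields per well, nuclei located via Hoechst. Dosing ran 72 hr over ten concentrations from 0.39 to 200 uM; bidirectional curve fitting against DMSO baseline.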

[10] = APR_HepG2_MitoMass_72hr: Apredica 72-hour HepG2 Assay for Mitochondrial Mass (AID 2282924); conditions: high-content imaging, actives raise or lower the signal;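 note: MitoTracker Red CMXRos stain intensity per cell imaged as mitochondrial mass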
Procedure, shortened: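 Steps: treat HepG2 72 hr (0.39–200 uM, duplicate wells); load MitoTracker Red CMXRos, 250 nM, 30 min; fix with 3.7% formaldehyde, permeabilise with 0.5% Triton X-100; capture images, nuclei via Hoechst 33342; fit bidirectionally against DMSO.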

Measured: AC50

Nc1cnn(-c2ccccc2)c(=O)c1Cl
inactive: [1] | [2] | [3] | [4] | [5] | [6] | [7] | [8] | [9] | [10]

CNC(=O)Oc1cccc2ccccc12
inactive: [4] | [5] | [7] | [8] | [9]
active: [1] 102 µM | [2] 97.3 µM | [3] 76.9 µM | [6] 102 µM | [10] 36 µM

COC(=O)N(C(=O)N1CO[C@@]2(C(=O)OC)Cc3cc(Cl)ccc3C2=N1)c1ccc(OC(F)(F)F)cc1
inactive: [1] | [2] | [3] | [4] | [5] | [6] | [7] | [8] | [9] | [10]

CCOc1nc(F)cc2nc(S(=O)(=O)Nc3c(Cl)cccc3Cl)nn12
inactive: [1] | [2] | [3] | [4] | [5] | [6] | [7] | [8] | [9] | [10]

Cn1c(-c2ccccc2)cc(-c2ccccc2)[n+]1C
inactive: [1] | [2] | [3] | [4] | [5] | [6] | [7] | [9] | [10]

CCOc1cc(C(C)(C)C)ccc1C1COC(c2c(F)cccc2F)=N1 (stereo unspecified)
inactive: [2] | [3] | [4] | [6] | [7] | [8] | [10]
active: [1] 103 µM | [5] 47.2 µM

Clc1cccc(C(Cl)(Cl)Cl)n1
inactive: [1] | [2] | [3] | [4] | [5] | [6] | [7] | [8] | [9] | [10]

CCCCOCN(C(=O)CCl)c1c(CC)cccc1CC
active: [1] 30.6 µM | [2] 113 µM | [3] 33.2 µM | [4] 181 µM | [5] 10.6 µM | [7] 13.2 µM
inactive: [6] | [8] | [9] | [10]

COC(=O)c1c(C(F)F)nc(C(F)(F)F)c(C2=NCCS2)c1CC(C)C
active: [1] 60.5 µM | [5] 72.7 µM
inactive: [2] | [3] | [4] | [6] | [7] | [9] | [10]

O=P(O)(O)CCCl
inactive: [1] | [2] | [3] | [4] | [5] | [6] | [7] | [8] | [9] | [10]

CC(C)=CC1C(C(=O)OCc2coc(Cc3ccccc3)c2)C1(C)C (stereo unspecified)
inactive: [2] | [4] | [6] | [7] | [8] | [10]
active: [1] 40.1 µM | [3] 159 µM | [5] 74.2 µM

COc1ccc(-c2ccccc2)cc1NNC(=O)OC(C)C
inactive: [1] | [2] | [3] | [4] | [5] | [6] | [7] | [8] | [9] | [10]

OC(c1ccc(Cl)cc1)(c1ccc(Cl)cc1)C(Cl)(Cl)Cl
inactive: [2] | [3] | [4] | [7] | [9] | [10]
active: [1] 32.2 µM | [5] 32.2 µM | [6] 68.8 µM | [8] 107 µM

COCC(=O)N(c1c(C)cccc1C)C(C)C(=O)OC (stereo unspecified)
inactive: [1] | [2] | [3] | [4] | [5] | [6] | [7] | [8] | [9] | [10]

CCOC(=O)C(C)OC(=O)c1cc(Oc2ccc(C(F)(F)F)cc2Cl)ccc1[N+](=O)[O-] (stereo unspecified)
active: [1] 41 µM | [3] 19.8 µM
inactive: [2] | [4] | [5] | [6] | [7] | [8] | [9] | [10]

CN/C(=N\[N+](=O)[O-])NCc1cnc(Cl)s1
inactive: [1] | [2] | [3] | [4] | [5] | [6] | [7] | [8] | [9] | [10]

CCNP(=S)(OC)O/C(C)=C/C(=O)OC(C)C (stereo unspecified)
inactive: [1] | [2] | [3] | [4] | [5] | [6] | [7] | [9] | [10]

CSC(=O)c1c(C(F)F)nc(C(F)(F)F)c(C(=O)SC)c1CC(C)C
inactive: [2] | [3] | [6] | [7] | [9] | [10]
active: [1] 73.9 µM | [4] 67.7 µM | [5] 64.6 µM

CC1(C)C(C(=O)OC(C#N)c2cccc(Oc3ccccc3)c2)C1(C)C (stereo unspecified)
inactive: [2] | [3] | [4] | [6] | [7] | [9] | [10]
active: [1] 70.3 µM | [5] 100 µM

CC(C)N1C(=O)c2ccccc2NS1(=O)=O
inactive: [1] | [2] | [3] | [4] | [5] | [6] | [7] | [9] | [10]

COC(=O)NC(=S)Nc1ccccc1NC(=S)NC(=O)OC
inactive: [2] | [3] | [4] | [5] | [6] | [7] | [9]
active: [1] 26.1 µM | [10] 41.6 µM
